# Laboratory results taken from the supplement of paper PMC3334620.
# Whole data set: some 33,000 sequences, median “E-score (-0.5 to 0.5)” near -0.041, cut for the highest 2% near 0.37. The sample holds the highest values, similar sequences and a random draw of the others, so the mix is not that of the screen.
# Target: T1, Ecm22 (UniProt Q05958)
# T1 sequence: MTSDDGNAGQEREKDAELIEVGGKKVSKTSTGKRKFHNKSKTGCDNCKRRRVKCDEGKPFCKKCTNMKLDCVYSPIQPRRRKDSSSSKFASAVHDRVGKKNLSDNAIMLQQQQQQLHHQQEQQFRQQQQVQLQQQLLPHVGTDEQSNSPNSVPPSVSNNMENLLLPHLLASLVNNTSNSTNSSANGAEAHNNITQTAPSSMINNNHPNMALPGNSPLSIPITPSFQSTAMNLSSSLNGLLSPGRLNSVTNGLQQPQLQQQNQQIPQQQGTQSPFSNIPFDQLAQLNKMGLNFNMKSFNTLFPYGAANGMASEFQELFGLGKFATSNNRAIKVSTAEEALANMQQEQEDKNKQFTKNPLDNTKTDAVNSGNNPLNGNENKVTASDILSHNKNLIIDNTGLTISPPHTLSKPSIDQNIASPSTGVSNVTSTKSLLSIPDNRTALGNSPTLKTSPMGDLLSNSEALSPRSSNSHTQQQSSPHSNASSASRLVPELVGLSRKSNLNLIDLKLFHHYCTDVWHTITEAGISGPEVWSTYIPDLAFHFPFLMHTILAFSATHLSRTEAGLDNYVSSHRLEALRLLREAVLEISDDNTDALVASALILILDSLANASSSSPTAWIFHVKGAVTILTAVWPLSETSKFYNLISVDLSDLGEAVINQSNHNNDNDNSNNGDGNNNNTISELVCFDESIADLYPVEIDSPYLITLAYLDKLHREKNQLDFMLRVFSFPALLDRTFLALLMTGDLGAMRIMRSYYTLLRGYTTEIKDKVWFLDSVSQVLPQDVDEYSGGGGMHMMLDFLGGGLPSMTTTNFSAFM
# Assay: PBM E-score (8-mer binding enrichment) (E-score (-0.5 to 0.5)); higher = stronger / more preferred TF binding
# Settings: protein concentration: 200 nM; construct: GST-full length
# Protocol: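 Universal 'all 10-mer' protein binding microarrays (Agilent AMADID 015681) probed with GST-tagged S. cerevisiae TFs (full-length or DBD) made by in vitro transcription/translation (PURExpress), about 100-200 nM. Bound TF was detected with fluorescent anti-GST. Each ungapped 8-mer (which stands for itself and its reverse complement) is scored by the PBM enrichment score (E-score), a modified Wilcoxon-Mann-Whitney statistic from -0.5 to +0.5, computed with the Universal PBM Analysis Suite. Scale: above 0.35 generally sequence-specific binding.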
row,Sequence,PBM E-score
1,AAGCGCGT,0.0575
2,CCCGGTAC,0.078
3,ATGACGGG,-0.125
4,CCCGTAGC,0.154
5,ATCATCAT,0.0455
6,AGAACGTG,-0.0515
7,CGCATGCG,0.0792
8,ATGTCGTG,0.0288
9,AGGGAACC,0.00984
10,ATACGGAT,0.332
11,AAGCTCGC,0.297
12,CCAGCGAC,-0.231
13,AACGGTAA,0.267
14,CCATCGTA,0.428
15,ATAGTATA,0.211
16,ATACGTGA,0.171
17,GTCGTAGA,0.4
18,ACGAACGC,0.362
19,CAGGAAGG,-0.357
20,CCGAACCA,-0.0831
21,ACGGGAGC,0.225
22,ACGGAACC,0.218
23,CGGTACCG,0.234
24,CTCTACGA,0.37
25,AATGCAGC,-0.147

row,Sequence,PBM E-score
1,GTACGGAA,0.4
2,AACGACAA,0.41
3,AACTGCAA,-0.138
4,CCACCGGG,-0.108
5,CGTACAGA,0.382
6,TGGACCAA,-0.206
7,AGACGACA,0.0702
8,GACGAACC,0.0132
9,AAGGAACT,-0.0399
10,ACGTTAAA,0.213
11,ATAAGGAG,-0.0163
12,AGGGAACA,-0.166
13,TACGTACA,0.328
14,CAGGGCAG,-0.104
15,AGTGACAT,-0.283
16,GCTCGTAA,0.451
17,CCTATACG,0.465
18,GCGACGGA,0.124
19,AATACGAG,0.457
20,ACGATAAT,0.309
21,ATACGATA,0.458
22,CGTTTCCC,0.261
23,CCCGTTTC,0.216
24,CAGGGGAA,-0.0465
25,CACGTATG,0.0729

row,Sequence,PBM E-score
1,CTACGACA,0.347
2,ACAAACGC,0.174
3,CTACGGGA,0.146
4,AGGCTCCA,-0.369
5,CAAGCAAC,0.00354
6,CATTACGA,0.289
7,GATCGTTA,0.211
8,AAAATACA,-0.0245
9,CGTACCCC,0.453
10,CCCGGCAC,-0.159
11,GGGTCGTA,0.439
12,CAATTCGC,0.0698
13,AACGTCGA,0.178
14,GCCCGTAA,0.221
15,AGGATTAC,-0.0965
16,CCGCGACG,0.0789
17,ATACGAAG,0.466
18,AATTCAGA,-0.0476
19,GAAGTATC,0.0371
20,AACGAACA,0.409
21,CCCGAGCG,0.173
22,AACGATCA,0.346
23,AAGGAACG,0.458
24,ACGAGCAA,0.288
25,ACCGTCGC,0.278

row,Sequence,PBM E-score
1,GGTGGAAC,0.236
2,CGTTCCCC,0.428
3,GACCGCGC,0.0551
4,ATCGCTTA,0.327
5,ACGAGCCG,0.389
6,CGTATGGC,0.4
7,CATCGTGA,0.108
8,TCGTTTCA,0.396
9,ATCTTTTA,0.0457
10,AGGAGCCG,-0.0656
11,ATCGATGA,-0.0837
12,CGATAGCG,0.128
13,CATAGGAC,-0.091
14,AGCAACGA,0.407
15,AACGACGC,0.448
16,CCCCTCTA,-0.112
17,CTCAAGTA,-0.142
18,GTTACGAA,0.404
19,TCGTAACA,0.425
20,CGTACGTC,0.356
21,ACTCGTCC,-0.139
22,ACGTTCTA,0.0664
23,CATACGAG,0.481
24,ATAGTATC,0.127
25,AGCAATTA,-0.107

row,Sequence,PBM E-score
1,CCCCGTAC,0.377
2,ATGAACGC,0.118
3,TAGTCTAA,-0.04
4,AAGCTCGA,0.0757
5,AGCGAGTA,0.363
6,AAGAGACG,0.0921
7,GACGACCC,-0.108
8,AGAACCCG,-0.0503
9,TATGATGA,0.00697
10,CAATCTAG,-0.0844
11,CACGTAAG,0.0432
12,AGCGTACA,0.179
13,GGGGACTA,-0.242
14,ACTCACCG,-0.0985
15,GCCACAAC,-0.055
16,CGGCTCCC,-0.0756
17,CCCGTTGC,0.111
18,AACTTGGT,0.0861
19,CTGCGAAG,-0.0466
20,ACGAGCCT,0.407
21,ATACGGGA,0.389
22,AACGATGC,0.348
23,AGGGTTAT,-0.0839
24,ACACGAGC,0.275
25,ACGAACGA,0.447

row,Sequence,PBM E-score
1,AGACGAAT,0.0921
2,CTCGTGGA,-0.0176
3,GTCAGGGA,-0.19
4,CTTCGTGC,0.0216
5,CCGAGGAA,0.0818
6,AAGTATAC,0.255
7,AATGGCTG,-0.124
8,CGTTCGTA,0.461
9,AATGGAAA,-0.198
10,AGTTCCTC,-0.117
11,CACGAATC,0.0959
12,ATCGACGA,-0.00044
13,AAAAACTG,-0.116
14,CGGATACA,0.162
15,GCTCGTTA,0.373
16,CGTATTTA,0.369
17,CATTCGCA,0.0842
18,AGGAGGTG,-0.298
19,TACGACCA,0.449
20,AGTACAGA,0.0225
21,CTGAACTA,-0.092
22,AACGAGGT,0.447
23,AATCGAGG,0.0537
24,CACCCCAG,-0.0849
25,CTCCCGTC,0.121

row,Sequence,PBM E-score
1,GGAAATCC,-0.00159
2,AGACGAAC,0.295
3,CGCGTAAG,0.165
4,AACGAGCT,0.445
5,AGGTTAGA,-0.186
6,GAAGCAGA,-0.215
7,AATCGTAG,0.211
8,GGTACGTA,0.319
9,AGTTTACC,-0.0268
10,ACGAGGGC,0.374
11,CTACGATC,0.325
12,ACTCGTAT,0.479
13,ACGACAGT,0.382
14,AGAAACGA,0.424
15,ACACGAAT,0.217
16,CGTTTAAG,0.429
17,CCGTTCCA,0.373
18,AAAGATTG,-0.286
19,AGTAAACG,0.427
20,ATAGGAGC,-0.162
21,TGTATACA,0.0967
22,CTAGTTAA,-0.153
23,ATTCGTAC,0.468
24,CGGGTACG,0.452
25,CCACCAAA,-0.13

row,Sequence,PBM E-score
1,CTAACCGA,0.372
2,AAACCACT,-0.153
3,ATTCTAAC,-0.0713
4,GCCCGTGA,-0.115
5,CGATCTAA,0.0461
6,ATTGCTTC,0.0317
7,ACGTACAG,0.186
8,AGACGAGG,0.202
9,AATACGTA,0.228
10,AATACTAG,0.0461
11,AACACAAT,-0.00044
12,GATACGAC,0.464
13,ACGCTGGA,0.126
14,CGCTCACC,0.112
15,CCTTCCTC,-0.0948
16,GGTACTAA,0.0853
17,GCTTACTA,-0.087
18,CCATTTTC,-0.105
19,TGTTTAAA,-0.172
20,ATAAACGC,0.192
21,ACAACCGA,0.26
22,GCTGCGAA,0.0942
23,CTACTTCC,0.0408
24,GTACGAAC,0.475
25,AAGCTCGT,0.38

row,Sequence,PBM E-score
1,ACGTACGC,0.239
2,GCCGAGAC,-0.0241
3,TAGTACGA,0.443
4,GATGTTGC,0.00895
5,CGTTCGTC,0.314
6,CCTTACTA,0.0754
7,AGCGACGA,0.195
8,TACGAGGA,0.466
9,CGTAAAGA,0.389
10,CCTCTCAA,-0.127
11,GTAGCAGA,0.0392
12,ATCGTGCG,0.228
13,AGCGGGAG,-0.188
14,CATACGTC,0.0749
15,ACGACCTC,0.337
16,CGTACGCA,0.36
17,ACTTACGC,-0.137
18,GAACCTTC,-0.126
19,TGTACAAA,-0.0698
20,CTCAACCC,-0.14
